Bioassay records as filed in PubChem.
Only some compounds are listed: those with a hit (about 1.2% of all), similar ones and a draw of the others.
Anesthetic bind = candidate novel general anesthetic via apoferritin binding. P02791. apoferritin/1-aminoanthracene competitive binding, fluorescence. Potency, µM (doses to about 77.5 µM), without a hit: top-dose activity change, negative = displacement, actives largely listed as inhibitors. actives 0.074% (n = 350,000). AID 485281; also: potency is read from the fitted curve at half-maximal effect; % is scaled to controls: 0 for no effect and ±100 for the full control effect; nearly all actives have a fitted effect of over 20% in size
Target sequence (P02791 2-175 limits assumed): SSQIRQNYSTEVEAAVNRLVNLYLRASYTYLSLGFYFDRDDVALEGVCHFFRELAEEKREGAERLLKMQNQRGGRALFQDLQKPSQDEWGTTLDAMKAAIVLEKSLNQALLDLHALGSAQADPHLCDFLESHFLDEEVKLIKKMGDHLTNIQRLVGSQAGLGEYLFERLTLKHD
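In PBS, apoferritin at 10 uM is loaded with 1-AMA from a 50% saturated solution. After 10 min of compound exposure at ambient temperature, reduced 535 nm fluorescence indicates probe displacement.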
TSG101-PTAP inh = blocks PTAP/TSG101 interaction to inhibit HIV-1 budding | Potency, µM (highest dose often 115 µM), for inactives: top-dose activity change, negative = inhibition, usual class: inhibitors | AID 493005 | Q99816 | Fluorescence polarization, FITC-PTAP peptide / Tsg101 binding | 340,000 tested, under 10 active; active = well fitted inhibition curve with a large enough effect in the main read-out, with a control signal flat, not every such curve was filed as active; inconclusive = small, poorly fitted or top-dose-only effect, or effect the other way, or a change in a side signal; inactive = no such curve, though single readings can be large or run the other way; also: potency is read from the fitted curve at half-maximal effect; % of control where 0% means no effect
Target sequence (Q99816 whole entry, looked up): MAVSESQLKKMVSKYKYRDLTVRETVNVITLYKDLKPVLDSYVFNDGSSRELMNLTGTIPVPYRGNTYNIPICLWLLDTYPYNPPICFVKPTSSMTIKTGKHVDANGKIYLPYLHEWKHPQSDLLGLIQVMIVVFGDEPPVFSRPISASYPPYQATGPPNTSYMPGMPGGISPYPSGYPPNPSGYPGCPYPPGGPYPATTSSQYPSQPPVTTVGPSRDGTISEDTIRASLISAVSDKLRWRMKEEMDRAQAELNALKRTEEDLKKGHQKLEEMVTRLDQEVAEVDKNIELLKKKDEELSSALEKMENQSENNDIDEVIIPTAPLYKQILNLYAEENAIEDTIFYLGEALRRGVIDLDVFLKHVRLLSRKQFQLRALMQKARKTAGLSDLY
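Tsg101 binding domain (10 uM final) was mixed with compound and a FITC-labeled PTAP peptide (50 nM final) in HEPES pH 7.5 buffer with NaCl, Tween 20, EDTA and TCEP; fluorescence polarization was read after 20 min at r.t.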
TSHR antag = human thyrotropin receptor antagonism; activity change, negative = inhibition, % at 11.5 µM; TSHR-expressing cells, TSH-stimulated cAMP HTRF, 2 h; hits give low values; actives 0.2% (n = 330,000); P16473;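 active = activity change below a set negative limit, meaning inhibition stronger than a set level, cut at about -70% in these data; inconclusive = activity change between two set negative limits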; also: % is scaled to controls: 0 for no effect and ±100 for the full control effect
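Read-out is FRET at 665 nm (cryptate excitation 337 nm) from a cryptate-tagged anti-cAMP antibody, competed by cell cAMP against cAMP-d2. Compounds are tested on freshly harvested TSHR cells challenged with 4nM TSH (EC80) for 2 hours at 37 deg C.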
S-ASM inh = inhibitors of human secretory acid sphingomyelinase. P17405. actives 0.006% (n = 340,000). Potency, µM (doses to about 57.5 µM), for inactives: at the top dose activity change, negative = inhibition, hits mostly inhibitors. placental ASM, HMU-PC fluorogenic substrate, 60 min; also: potency is read from the fitted curve at half-maximal effect
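Fluorogenic HMU-PC substrate (9 uM final) is turned over by placental ASM in 60 min at 37 C after a 10 min compound preincubation. Reaction ended by alkaline stop (pH 10), with fluorescence read at 386/447 nm.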
BRCA1 expr act = increases BRCA1 expression; Potency, µM (top dose mostly 46.1 µM), inactives show at the top dose activation, actives largely listed as activators; MCF7-BRCA1-FFLuc reporter, luminescence, 48 h; response scale: scaled: vehicle 0%, 10 µM genistein 100%; actives 1.1% (n = 380,000); also: potency is read from the fitted curve at half-maximal effect; nearly all actives have a fitted effect of over 80% in size
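MCF7 cells carrying a BRCA1-firefly luciferase reporter (2000 cells/well, phenol-red free MEM) were attached for 2 h at 37 °C, then given compounds for 48 h. Luminescence was read 15 min after luciferase reagent; activity normalized to genistein (10 microM) and DMSO.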
Numbers without * were called inactive. Unless noted, calls follow the shape of the dose curve; as a rule, active = well fitted curve in the direction sought with a large enough effect; inconclusive = small, poorly fitted or top-dose-only effect, or another doubt; inactive = no such curve, though single readings can be large; an effect the other way counts as inactive or inconclusive.

Screening COc1ccc(C(O)c2ncc(-c3cccc(OC)c3)[nH]2)cc1 (stereo not given) returned BRCA1 expr act 16%.
For CCNc1nc(C23CC4CC(CC(C4)C2)C3)cs1 the results were Anesthetic bind inconclusive, TSG101-PTAP inh -1%, TSHR antag -73*, S-ASM inh 0% and BRCA1 expr act 2%.
`O=C(Nc1ccccc1)c1cc2ccccc2o1` gave Anesthetic bind -12%, TSG101-PTAP inh 1%, TSHR antag -12, S-ASM inh 0% and BRCA1 expr act 104%.
For CSc1nc(-c2ccc(Cl)cc2)nn1S(=O)(=O)c1ccc(Cl)cc1 the results were Anesthetic bind 0%, TSG101-PTAP inh -3%, TSHR antag -3, S-ASM inh 2% and BRCA1 expr act 10µM*.
Screening O=C(Nc1ccc(N2CCCC2)c(Cl)c1)c1ccccc1F returned BRCA1 expr act 3.2µM*.
`Fc1ccc(-c2nnc(-c3ccc(Cl)cc3)o2)cc1` gave Anesthetic bind -9%, TSG101-PTAP inh 4%, TSHR antag 0, S-ASM inh 5% and BRCA1 expr act 2µM*.
For CCCCCCOc1ccc(/C(N)=N/O)cc1 the results were Anesthetic bind inconclusive, TSG101-PTAP inh -5%, TSHR antag -13, S-ASM inh 0% and BRCA1 expr act 7.1µM*.
Screening O=C(O)COc1cccc2c1CCC=C2CCO/N=C(\c1ccccc1)c1cccnc1 returned Anesthetic bind -2%.
Screening Nc1nc(N)c2c(OCc3ccc(C(F)(F)F)cc3)cccc2n1 returned BRCA1 expr act 0%.
COCC(=O)Nc1c(C(=O)Nc2ccc3c(c2)OCCO3)oc2ccccc12 was read as Anesthetic bind -7%, TSG101-PTAP inh -4%, TSHR antag -18, S-ASM inh 0% and BRCA1 expr act inconclusive.
Screening O=[N+]([O-])c1cccc(-c2nc3ccc([N+](=O)[O-])cc3[nH]2)c1 returned Anesthetic bind -5%, TSG101-PTAP inh -4%, TSHR antag -21, S-ASM inh -3% and BRCA1 expr act 5µM*.
Cc1[nH]nc(SCC(=O)N2CCCCCC2)c1[N+](=O)[O-] was read as Anesthetic bind inconclusive, TSG101-PTAP inh -3%, TSHR antag -1, S-ASM inh 7% and BRCA1 expr act 7.9µM*.
Screening N/C(=N\OC(=O)c1ccccc1F)c1ccc([N+](=O)[O-])cc1 returned Anesthetic bind -3%, TSG101-PTAP inh 1%, TSHR antag -5, S-ASM inh -2% and BRCA1 expr act 2.8µM*.
Screening O=C(NC1CCCCC1)C(=S)NCCc1ccccc1 returned Anesthetic bind -19%, TSG101-PTAP inh 3%, TSHR antag -14, S-ASM inh -2% and BRCA1 expr act 11µM*.
COc1ccc(O)c(C(=O)CC(=O)c2ccccc2)c1 was read as Anesthetic bind inconclusive and TSHR antag 4.
Cc1ccc2nc(-c3ccc(C)c(NC(=O)COc4ccccc4Cl)c3)oc2c1 was read as BRCA1 expr act 70%.
Screening Cc1occc1-c1nnc(-c2cc([N+](=O)[O-])cc([N+](=O)[O-])c2)o1 returned Anesthetic bind 22µM*, TSG101-PTAP inh -1%, TSHR antag 16, S-ASM inh -7% and BRCA1 expr act 60%.
`Cc1cnc(C(=O)OCC(=O)c2c[nH]c3ccccc23)cn1` gave TSG101-PTAP inh 1%, TSHR antag 1, S-ASM inh 3% and BRCA1 expr act -11%.
For CN(C(=O)c1cc2c(=O)n3ccccc3nc2n1C)C1CCCCC1 the results were Anesthetic bind inactive, TSHR antag 39, S-ASM inh inactive and BRCA1 expr act 1.4µM*.
`O=C(Nc1ccc2c(c1)OCCO2)c1c(F)cccc1F` gave Anesthetic bind 0%, TSHR antag 1, S-ASM inh -3% and BRCA1 expr act 2.5µM*.
COc1ccc(-c2coc3cc(O[C@@H]4O[C@H](CO)[C@@H](O)[C@H](O)[C@H]4O)c(OC)cc3c2=O)cc1 was read as TSG101-PTAP inh 1%, TSHR antag 4, S-ASM inh 1% and BRCA1 expr act 11µM*.
For CC1(C(=O)O)NCCc2cc(O)c(O)cc21 (stereo not given) the results were Anesthetic bind 150%.
Screening COc1cc2nc(N3CCOCC3)nc(NC3CC3)c2cc1OC returned BRCA1 expr act -9%.
`CCc1nnc(NC(=O)c2cc(C)oc2C)s1` gave Anesthetic bind -7%, TSG101-PTAP inh 0%, TSHR antag 22, S-ASM inh -1% and BRCA1 expr act 5.6µM*.
COCCNc1oc(-c2ccc(Cl)cc2)nc1C#N was read as Anesthetic bind -10%, TSG101-PTAP inh -2%, TSHR antag 7, S-ASM inh 16% and BRCA1 expr act 5.6µM*.
`COc1ccc(C2C3C=CCC(c4cccc(/C=C/c5ccccc5)c4)C3C(=O)N2Cc2ccccc2)cc1Cl` (stereo not given) gave Anesthetic bind -8%.
For Nn1c(SCc2ccccc2)nc2c(cnn2-c2ccccc2)c1=O the results were Anesthetic bind -15%, TSG101-PTAP inh -1%, TSHR antag -15, S-ASM inh -3% and BRCA1 expr act 3.2µM*.
Screening Cc1cccc(N2CCN(C(=O)Cn3nc(C)n4cccc4c3=O)CC2C)c1 (stereo not given) returned Anesthetic bind inconclusive, TSG101-PTAP inh -3%, TSHR antag -11, S-ASM inh 4% and BRCA1 expr act 16%.
`Cc1cc2c(cc1Cl)N(C(=O)Nc1ccc(Oc3cccnc3C)nc1)CC2` gave TSHR antag -20.
`COCC1CCCN(C(=O)c2cc(COc3ccc(C(C)=O)cc3)on2)C1` (stereo not given) gave TSG101-PTAP inh -1%, S-ASM inh 2% and BRCA1 expr act inconclusive.
Fc1ccc(NC(=S)Nc2nccs2)cc1 was read as Anesthetic bind -15%, TSG101-PTAP inh -6%, TSHR antag 8, S-ASM inh -6% and BRCA1 expr act 3.2µM*.
CCCCC(C(=O)N/N=C/c1ccccn1)C(=O)N/N=C/c1ccccn1 was read as Anesthetic bind 5%, TSG101-PTAP inh -2%, TSHR antag 4, S-ASM inh 1% and BRCA1 expr act -5%.
`O=C(Nc1nccs1)c1ccc(CSc2ccccc2)o1` gave Anesthetic bind -18%, TSG101-PTAP inh 3%, TSHR antag -24, S-ASM inh -4% and BRCA1 expr act 2.8µM*.
`COc1cccc(C2Nc3ccccc3C(=O)N2c2ccc(F)cc2)c1O` (stereo not given) gave Anesthetic bind 2%, TSG101-PTAP inh 0%, TSHR antag 0, S-ASM inh 34% and BRCA1 expr act 7.9µM*.
